Drawing on ChEMBL document CHEMBL3988442, “University of Dundee, Small-Polar-MMV Screening Library” (2021), this text covers Percent Effect for ten compounds.

For some assays here: Potency and affinity values are given separately.

Parameters in all cases: scale not given: direction of the effect not stated beside the values
Test [1] deals with Protein translocase subunit SecA (Escherichia coli (strain K12)) (UniProt P10408). As to the kind of experiment: Assay to Identify E. coli SecA ATPase Inhibitors. The test is classed as functional. Conditions: 30 µM.
For test [2], the target named is T1, Ubiquitin-activating enzyme e1, putative (Leishmania donovani (strain BPK282A1)) (UniProt E9BSI1).
T1 sequence (whole entry): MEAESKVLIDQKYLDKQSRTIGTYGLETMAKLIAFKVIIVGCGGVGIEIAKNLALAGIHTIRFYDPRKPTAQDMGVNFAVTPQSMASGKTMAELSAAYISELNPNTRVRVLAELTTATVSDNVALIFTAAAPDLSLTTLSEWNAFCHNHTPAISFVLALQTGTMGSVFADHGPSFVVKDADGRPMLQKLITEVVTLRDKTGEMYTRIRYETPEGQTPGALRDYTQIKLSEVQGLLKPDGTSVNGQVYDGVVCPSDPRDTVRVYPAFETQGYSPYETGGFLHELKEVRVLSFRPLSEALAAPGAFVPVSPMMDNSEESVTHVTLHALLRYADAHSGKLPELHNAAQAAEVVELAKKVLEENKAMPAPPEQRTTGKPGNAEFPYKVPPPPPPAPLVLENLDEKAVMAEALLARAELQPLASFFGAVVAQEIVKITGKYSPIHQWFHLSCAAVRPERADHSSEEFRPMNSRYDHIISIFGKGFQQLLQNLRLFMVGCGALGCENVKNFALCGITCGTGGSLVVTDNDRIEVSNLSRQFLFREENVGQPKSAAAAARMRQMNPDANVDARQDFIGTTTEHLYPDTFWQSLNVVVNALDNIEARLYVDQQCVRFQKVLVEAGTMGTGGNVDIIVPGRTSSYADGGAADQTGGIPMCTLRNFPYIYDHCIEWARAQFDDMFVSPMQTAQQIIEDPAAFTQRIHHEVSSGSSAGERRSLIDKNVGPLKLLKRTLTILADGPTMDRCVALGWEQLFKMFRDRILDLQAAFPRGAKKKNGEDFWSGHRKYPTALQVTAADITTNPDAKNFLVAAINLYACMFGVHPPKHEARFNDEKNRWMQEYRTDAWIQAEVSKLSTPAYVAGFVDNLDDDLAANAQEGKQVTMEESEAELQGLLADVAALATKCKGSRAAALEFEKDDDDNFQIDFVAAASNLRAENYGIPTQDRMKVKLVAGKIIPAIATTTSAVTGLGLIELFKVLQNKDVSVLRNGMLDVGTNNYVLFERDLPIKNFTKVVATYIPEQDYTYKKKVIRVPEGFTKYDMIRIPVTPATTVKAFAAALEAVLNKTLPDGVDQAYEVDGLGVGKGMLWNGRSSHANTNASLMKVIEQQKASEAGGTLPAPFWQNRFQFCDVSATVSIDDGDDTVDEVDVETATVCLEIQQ
Put plainly: Leishmania donovani Ubiquitin Activating Enzyme (LdE1). The class given is functional. Conditions: 30 µM.

Test [3] concerns the target AMP-activated protein kinase, AMPK (Homo sapiens) (UniProt P54646+O43741+P54619+Q9UGJ0+Q9Y478+Q13131+Q9UGI9). Put plainly: AMP-dependent Kinase enzyme assay. An in vitro enzyme assay that detects ADP turnover that is directly proportional to AMPK activity. This uses naive AMPK that is activated during the assay with MK-8722. The test is classed as functional. Conditions: 30 µM.

In test [4] the target is Sialic acid-binding Ig-like lectin 9 (Homo sapiens) (UniProt Q9Y336). As to the kind of experiment: Hs-Siglec9 ALPHAscreen SOP 20170721. Particulars: 10 µM. On the technique in general: Alpha assays give light when donor and acceptor beads are brought close together.
In the next test the test system is Trypanosoma cruzi. As to the kind of experiment: Trypanosoma cruzi phosphomannomutase and mannose-1-phosphate guanylyltransferase assay. Conditions: 10 µM. The class given is functional.
Test [5] concerns the target T2, Arginase-2, mitochondrial (Homo sapiens) (UniProt P78540).
T2 sequence (whole entry): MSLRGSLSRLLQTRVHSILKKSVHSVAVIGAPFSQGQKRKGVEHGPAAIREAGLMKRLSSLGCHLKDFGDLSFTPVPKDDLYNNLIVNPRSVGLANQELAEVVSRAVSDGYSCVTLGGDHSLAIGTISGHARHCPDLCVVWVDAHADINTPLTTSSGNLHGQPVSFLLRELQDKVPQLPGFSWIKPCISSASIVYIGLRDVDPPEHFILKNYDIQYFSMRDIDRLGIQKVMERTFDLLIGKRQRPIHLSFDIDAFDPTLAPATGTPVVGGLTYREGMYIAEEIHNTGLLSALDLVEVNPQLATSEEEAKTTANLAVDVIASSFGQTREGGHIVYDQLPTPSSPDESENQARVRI
As to the kind of experiment: in vitro enzyme assay to detect the production of urea directly proportional to the activity of Arginase II. Also: in the data most compounds retested in dose-response had high values. The class given is functional. Particulars: 33.3 µM.

Test [6] addresses T3, Proteasome subunit beta (Trypanosoma cruzi) (UniProt O96673).
T3 sequence (whole entry): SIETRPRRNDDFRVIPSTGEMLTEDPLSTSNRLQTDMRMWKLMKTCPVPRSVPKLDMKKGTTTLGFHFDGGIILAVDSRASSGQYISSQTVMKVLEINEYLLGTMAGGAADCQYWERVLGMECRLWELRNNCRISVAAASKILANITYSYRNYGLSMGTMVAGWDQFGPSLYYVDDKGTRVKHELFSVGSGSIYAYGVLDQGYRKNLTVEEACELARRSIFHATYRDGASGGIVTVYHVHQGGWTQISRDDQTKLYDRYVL
As to the kind of experiment: Trypanosoma cruzi proteasome chymotrypsin-like activity (TcProtChymo) assay. Also: in the data most compounds retested in dose-response had high values. The class given is functional. Conditions: 9.37 µM.

The species entered for another test is Homo sapiens. As to the kind of experiment: To identify inhibition of the IFN signalling (Jak-Stat) pathway via expression of an eGFP reporter gene under the control of an IFN-stimulated response element (ISRE) containing MxA promoter. Particulars: 30 µM. The test is classed as functional. On the technique in general: Reporter assays use an easily measured gene product as a stand-in for the process of interest.

The target of test [7] is T4, Tyrosyl-tRNA synthetase, putative (Trypanosoma cruzi (strain CL Brener)) (UniProt Q4DSP6).
T4 sequence (whole entry): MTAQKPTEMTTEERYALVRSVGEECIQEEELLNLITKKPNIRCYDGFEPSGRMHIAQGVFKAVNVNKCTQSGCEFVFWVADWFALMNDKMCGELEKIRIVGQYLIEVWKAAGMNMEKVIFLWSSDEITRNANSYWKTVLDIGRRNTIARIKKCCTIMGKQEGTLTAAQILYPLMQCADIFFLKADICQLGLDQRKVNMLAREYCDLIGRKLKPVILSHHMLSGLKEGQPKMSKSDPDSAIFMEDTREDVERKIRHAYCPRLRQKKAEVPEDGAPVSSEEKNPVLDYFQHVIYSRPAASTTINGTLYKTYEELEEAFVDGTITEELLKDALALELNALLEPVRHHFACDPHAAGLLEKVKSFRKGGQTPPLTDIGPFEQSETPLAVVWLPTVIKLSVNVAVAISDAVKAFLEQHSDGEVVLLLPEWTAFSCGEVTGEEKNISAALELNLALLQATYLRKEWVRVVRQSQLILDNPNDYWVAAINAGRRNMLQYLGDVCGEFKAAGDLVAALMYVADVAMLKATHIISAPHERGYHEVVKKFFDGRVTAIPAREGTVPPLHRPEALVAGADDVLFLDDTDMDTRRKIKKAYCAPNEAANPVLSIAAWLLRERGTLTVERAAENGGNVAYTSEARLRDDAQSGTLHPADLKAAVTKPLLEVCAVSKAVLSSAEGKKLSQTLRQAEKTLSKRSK
As to the kind of experiment: Trypanosoma cruzi tyrosyl tRNA synthetase (TcYRS) _High Tyrosine SOP. Also: in the data most compounds retested in dose-response had high values. The class given is functional. Particulars: 30 µM.

The target of test [8] is T4, Tyrosyl-tRNA synthetase, putative (Trypanosoma cruzi (strain CL Brener)). Put plainly: Trypanosoma cruzi tyrosyl tRNA synthetase (TcYRS) SOP. Conditions: 30 µM. The test is classed as functional.
In test [9] the target is Chromo domain-containing protein 1 (Saccharomyces cerevisiae (strain ATCC 204508 / S288c) (Baker's yeast)) (UniProt P32657). Put plainly: ScCHD-1 Enzyme Inhibition Assay. Also: in the data most compounds retested in dose-response had high values. The test is classed as functional. Conditions: 30 µM.
Chromo domain-containing protein 1 (Saccharomyces cerevisiae (strain ATCC 204508 / S288c) (Baker's yeast)), sequence (P32657 whole entry, the tested form may be a part): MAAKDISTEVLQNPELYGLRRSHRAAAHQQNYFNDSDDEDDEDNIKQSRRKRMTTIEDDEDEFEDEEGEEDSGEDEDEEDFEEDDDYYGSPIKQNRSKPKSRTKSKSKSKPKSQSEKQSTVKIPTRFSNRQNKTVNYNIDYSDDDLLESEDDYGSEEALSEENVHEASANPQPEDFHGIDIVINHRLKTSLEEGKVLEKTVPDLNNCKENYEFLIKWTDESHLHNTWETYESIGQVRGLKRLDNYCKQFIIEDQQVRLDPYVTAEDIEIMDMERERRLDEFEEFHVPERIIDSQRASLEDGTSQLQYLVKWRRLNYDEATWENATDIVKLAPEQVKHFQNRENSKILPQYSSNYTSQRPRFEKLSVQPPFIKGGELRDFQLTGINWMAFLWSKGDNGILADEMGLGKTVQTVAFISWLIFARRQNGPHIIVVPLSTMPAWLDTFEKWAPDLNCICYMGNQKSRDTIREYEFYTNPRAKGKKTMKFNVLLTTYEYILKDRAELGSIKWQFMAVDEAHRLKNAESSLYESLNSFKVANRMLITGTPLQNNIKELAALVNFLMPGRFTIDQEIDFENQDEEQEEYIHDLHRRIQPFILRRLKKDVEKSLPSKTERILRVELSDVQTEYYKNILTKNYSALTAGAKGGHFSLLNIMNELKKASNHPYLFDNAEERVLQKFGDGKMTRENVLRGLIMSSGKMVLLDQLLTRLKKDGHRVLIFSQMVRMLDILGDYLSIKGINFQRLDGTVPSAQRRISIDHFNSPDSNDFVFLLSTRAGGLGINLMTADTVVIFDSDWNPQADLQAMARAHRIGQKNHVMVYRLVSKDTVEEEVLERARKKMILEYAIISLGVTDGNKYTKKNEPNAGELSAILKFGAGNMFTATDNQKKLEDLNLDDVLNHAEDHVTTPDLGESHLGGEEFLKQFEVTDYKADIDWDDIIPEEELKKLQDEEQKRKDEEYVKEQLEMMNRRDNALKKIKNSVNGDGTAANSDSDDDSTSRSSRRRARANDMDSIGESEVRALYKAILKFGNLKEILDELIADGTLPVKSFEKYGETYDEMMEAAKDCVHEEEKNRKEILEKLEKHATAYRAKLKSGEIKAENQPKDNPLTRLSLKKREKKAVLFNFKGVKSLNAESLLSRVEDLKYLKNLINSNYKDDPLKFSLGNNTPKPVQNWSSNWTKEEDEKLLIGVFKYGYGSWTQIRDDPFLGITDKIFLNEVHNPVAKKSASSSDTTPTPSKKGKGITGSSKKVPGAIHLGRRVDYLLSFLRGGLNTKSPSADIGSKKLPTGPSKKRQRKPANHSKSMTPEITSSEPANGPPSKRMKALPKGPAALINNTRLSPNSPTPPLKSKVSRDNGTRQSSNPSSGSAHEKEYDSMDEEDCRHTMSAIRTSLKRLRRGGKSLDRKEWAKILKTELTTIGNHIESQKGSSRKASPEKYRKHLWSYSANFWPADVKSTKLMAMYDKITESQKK

Protein translocase subunit SecA (Escherichia coli (strain K12)), sequence (P10408 whole entry): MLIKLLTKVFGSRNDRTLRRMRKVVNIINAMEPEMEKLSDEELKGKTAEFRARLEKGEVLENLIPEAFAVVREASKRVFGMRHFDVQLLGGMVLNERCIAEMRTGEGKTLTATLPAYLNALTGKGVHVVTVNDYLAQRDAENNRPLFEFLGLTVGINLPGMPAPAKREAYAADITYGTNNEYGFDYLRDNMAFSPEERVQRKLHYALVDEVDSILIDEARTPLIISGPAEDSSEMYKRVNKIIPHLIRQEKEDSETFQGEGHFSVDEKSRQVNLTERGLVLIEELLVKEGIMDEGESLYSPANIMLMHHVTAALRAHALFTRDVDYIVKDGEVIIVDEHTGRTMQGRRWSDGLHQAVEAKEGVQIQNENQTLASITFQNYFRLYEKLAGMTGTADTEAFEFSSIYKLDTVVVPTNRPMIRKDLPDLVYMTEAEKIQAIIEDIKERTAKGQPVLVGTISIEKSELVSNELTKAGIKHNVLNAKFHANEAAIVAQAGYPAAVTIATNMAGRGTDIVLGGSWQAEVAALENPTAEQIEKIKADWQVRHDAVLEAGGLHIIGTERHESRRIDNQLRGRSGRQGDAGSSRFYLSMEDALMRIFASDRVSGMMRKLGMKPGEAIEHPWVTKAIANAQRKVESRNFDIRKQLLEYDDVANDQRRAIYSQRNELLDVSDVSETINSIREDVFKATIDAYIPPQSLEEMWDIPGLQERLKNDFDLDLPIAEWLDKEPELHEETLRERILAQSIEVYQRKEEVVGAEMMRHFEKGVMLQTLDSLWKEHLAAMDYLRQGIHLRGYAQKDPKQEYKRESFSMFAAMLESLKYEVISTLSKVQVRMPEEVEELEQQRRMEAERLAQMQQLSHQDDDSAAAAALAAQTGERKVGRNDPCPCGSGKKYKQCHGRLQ
Sialic acid-binding Ig-like lectin 9 (Homo sapiens), sequence (Q9Y336 whole entry): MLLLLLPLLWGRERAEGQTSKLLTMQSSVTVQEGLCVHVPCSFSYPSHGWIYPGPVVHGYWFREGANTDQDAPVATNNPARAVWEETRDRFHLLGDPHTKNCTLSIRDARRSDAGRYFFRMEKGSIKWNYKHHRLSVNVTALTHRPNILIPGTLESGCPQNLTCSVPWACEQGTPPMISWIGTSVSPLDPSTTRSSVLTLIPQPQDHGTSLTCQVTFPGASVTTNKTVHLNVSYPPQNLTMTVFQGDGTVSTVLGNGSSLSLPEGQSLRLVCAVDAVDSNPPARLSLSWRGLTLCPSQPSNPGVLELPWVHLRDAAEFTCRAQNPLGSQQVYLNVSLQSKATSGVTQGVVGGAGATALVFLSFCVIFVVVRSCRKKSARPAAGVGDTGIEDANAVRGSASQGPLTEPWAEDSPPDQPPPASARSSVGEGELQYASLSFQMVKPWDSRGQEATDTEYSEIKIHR

Take `c1cnnc(N2CCCC(NCc3ccc(-n4cccn4)cc3)C2)c1` (stereo not given): the Percent Effect in test [1] is -0.865%; in test [2], -5.2%; in test [3] it was 14.6%; in test [4], 4.94%; with Trypanosoma cruzi, -0.686%; in test [5], 1.9%. Also, the Percent Effect was 1.7% in test [6]; 20.3% in the test listed under Homo sapiens; 0.952% in test [7]; 7.06% in [8]; -7.51% in test [9].

In the case of `Cc1cc(CN2CCN(C(C)c3nc(C4CC4)no3)CC2)no1` (stereo not given), the Percent Effect in [1] is 1.42%; in test [2] it was 8.86%; in test [3] it was -5.67%; in test [4], -3.17%; with Trypanosoma cruzi it was -1.33%; in [5] it was 4.52%. Moreover, the Percent Effect was 13.4% in [6]; 28.4% in the test filed under Homo sapiens; -1.04% in test [7]; 5.06% in test [8]; -25.2% in test [9].

For `N#Cc1ccccc1N1CCCN(C(=O)CCn2cccn2)CC1`, the Percent Effect in test [1] is -6.4%; in test [2] it was 15.2%; in test [3], 5.53%; in test [4], 0.749%; in the test on Trypanosoma cruzi, 5.19%; in [5], -0.76%. The Percent Effect in [6] was 6.8%; in the test listed under Homo sapiens, 3.94%; in test [7], 5.42%; in [8], 16.5%; in test [9], -6.74%.

Turning to `CC(C)c1nc2c(n1C)CCN(Cc1nc(-c3cccs3)no1)C2`, the Percent Effect was -5.48% in test [1]; -5.41% in [2]; 8.78% in [3]; 3.18% in test [4]; 1.21% with Trypanosoma cruzi; -1.66% in test [5]. The Percent Effect was 2.33% in test [6]; 0.809% in the test filed under Homo sapiens; 6.93% in test [7]; 11% in test [8]; 9.28% in test [9].

For the compound `Cn1cccc1CCC(=O)N1CCC2(CC1)c1ccccc1CC2O` (stereo not given), the Percent Effect was 0.249% in test [1]; 13% in test [2]; -1.66% in [3]; 10.8% in test [4]; 4.23% with Trypanosoma cruzi; -38.6% in [5]. Moreover, the Percent Effect in test [6] is 20.6%; in the test listed under Homo sapiens, 21.3%; in [7], 11.8%; in test [8] it was 16.1%; in test [9], 5.42%.

Consider `COCC1CN(C(=O)c2cccn2C)Cc2nccn2C1` (stereo not given), for which the Percent Effect in test [1] is -0.683%; in test [2] it was 10.7%; in test [3] it was 12.7%; in test [4], -7.24%; in the test on Trypanosoma cruzi it was -5.32%; in test [5] it was 1.63%. For the same compound, the Percent Effect in [6] is 13.8%; in the test filed under Homo sapiens, 10.6%; in test [7], 2.13%; in [8], 11.5%; in test [9], -4.6%.

For the compound `CC(C)(C)C(=O)NCCC(=O)NS(=O)(=O)c1ccc2c(c1)OCCO2`, the Percent Effect in test [1] was -4.61%; in test [2] it was 5.48%; in [3] it was 0.75%; in [4], 8.35%; with Trypanosoma cruzi, 7.64%; in test [5], -0.909%. The Percent Effect in test [6] was 7.1%; in the test filed under Homo sapiens, -22.6%; in test [7], 5.38%; in test [8] it was 10%; in [9], -1.32%.

With `O=C(c1cnco1)N1CCCC(Cc2cccc3ncccc23)C1` (stereo not given), the Percent Effect in test [1] is -1.91%; in test [2] it was -4.05%; in [3] it was 15.2%; in test [4], -0.964%; in the test with Trypanosoma cruzi, 7.51%; in [5], 0.696%. Further, the Percent Effect in [6] was 8.42%; in the test listed under Homo sapiens it was 17.8%; in test [7] it was 1.07%; in test [8], 9.09%; in [9], -18.8%.

As to `Cc1ncc2c(n1)CN(CC(=O)Nc1nncs1)CC2`, the Percent Effect in test [1] is -1.88%; in test [2], 2.63%; in test [3], -37.1%; in [4], 5.79%; in the test with Trypanosoma cruzi, 3.27%; in test [5], 1.08%. For the same compound, the Percent Effect in test [6] was 6.01%; in the test listed under Homo sapiens, -6.49%; in test [7] it was 5.42%; in [8], 11.1%; in test [9], -4.76%.

`COc1c(C2CCCN2Cc2cc(C)no2)c(C)nn1C` (stereo not given): the Percent Effect in test [1] was -1.92%; in [2], 8.11%; in test [3] it was -4.61%; in test [4], -2.24%; in the test with Trypanosoma cruzi, -5.11%; in test [5], 3.88%. For the same compound, the Percent Effect in [6] was 11.3%; in the test listed under Homo sapiens it was 15.9%; in test [7], 4.95%; in test [8], 11%; in test [9], -0.457%.
